# According to ChEMBL document CHEMBL4513156, “CO-ADD screening of NCPRI (Romania) compounds”:
# Entries with a potency or affinity are not part of this list.
# How the values were obtained:
# Staphylococcus aureus = conditions: Concentration 32 ug.mL-1; ASSAY_TEST Inhibition of Bacterial Growth; detection method Absorption (OD600); MEDIA CAMHB; plate type 384well; NBS; CORNING #3640; time 18 hr
# Escherichia coli = conditions: Concentration 32 ug.mL-1; ASSAY_TEST Inhibition of Bacterial Growth; detection method Absorption (OD600); MEDIA CAMHB; plate type 384well; NBS; CORNING #3640; time 18 hr
Structure (SMILES),Inhibition (Staphylococcus aureus) [%],Inhibition (Escherichia coli) [%]
COC(=O)C[C@H]1[C@H](/C=N\NC(=O)c2ccncc2)[C@@H](O[Si](C)(C)C(C)(C)C)C[C@@H]1Cl,29.13,13.69
O=C(N/N=C1\C[C@@H]2[C@H](COC(c3ccccc3)(c3ccccc3)c3ccccc3)C[C@H](CO)[C@@H]2C1)c1ccncc1,13.89,6.21
COC(=O)CCCCCC[C@@H]1[C@@H](/C=N/NC(=O)c2ccncc2)[C@H](OC(=O)c2ccccc2)C[C@@H]1O,26.15,14.2
O=C(N/N=C/C[C@@H]1[C@@H](/C=N/NC(=O)c2ccncc2)[C@H](O)C[C@@H]1O)c1ccncc1,16.7,6.29
O=C(N/N=C/C[C@@H]1[C@@H](/C=C/[C@@H](O)COc2cccc(Cl)c2)[C@H](O)C[C@@H]1O)c1ccncc1,27.05,14.88
O=C(N/N=C1/C[C@@H]2[C@H](C1)[C@H](OC(=O)c1ccccc1)C[C@@H]2OC(=O)c1ccccc1)c1ccncc1,26.15,8.09
O=C(N/N=C1/C2C[C@H]3C(C2C(=O)O)[C@@H]13)c1ccncc1 (stereo not given in full),16.39,13.83
O=C(N/N=C/[C@@H]1C[C@H](CO)[C@@H]2CCC[C@@H]21)c1ccncc1,23.56,14.61
O=C(NNC(=O)c1ccc([N+](=O)[O-])cc1C(=O)O)c1ccncc1,30.83,15.66
COC(=O)CCCCCC[C@@H]1[C@@H](/C=N/NC(=O)c2ccncc2)[C@H](O)C[C@@H]1O,12.62,6.85
